Assay outcomes deposited in PubChem by The Scripps Research Institute Molecular Screening Center.
Compounds with a hit are over-represented: about 2.6% of the library has one in this group of screens.
PKA-R1A act – PKA-R1A complex activation. P00514+P68181. PKA-R1A dissociation, Cy5-IP20 fluorescence polarization; scaled: DMSO 0%, 113 µM cGMP 100%. activation, % at 11.4 µM. 0.083% of 340,000 active. AID 504707;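 active = percent activation above the mean of all tested compounds plus 3 SD, cut at about 19% in these data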;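 also: higher means more PKAc released from R1A so a rise in polarization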
pPAFAH FP inh – inhibitors of human plasma PAF acetylhydrolase (pPAFAH); Q13093; recombinant pPAFAH, FP-rhodamine probe fluorescence polarization; inhibition, % at 3.39 µM; 1.5% of 330,000 active;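 active = inhibition above the mean inhibition across the screen plus 3 SD, cut at about 25% in these data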;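 also: inhibitors block binding of the rhodamine activity-based probe so polarization drops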
PAFAH2 inh – inhibitors of human PAFAH2; Q99487; recombinant PAFAH2, FP-rhodamine activity probe, fluorescence polarization; inhibition, % at 3.39 µM; 0.99% of 340,000 active; AID 492956;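 active = inhibition above the mean over all tested compounds plus 3 SD, cut at about 30% in these data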;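 also: inhibitors block probe labeling of enzyme so polarization drops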
PAFAH1B3 FP inh – inhibitors of human PAFAH1B3; Q15102; 0.28% of 340,000 active; inhibition, % at 3.39 µM; recombinant PAFAH1B3, FP-rhodamine probe, fluorescence polarization;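 active = inhibition above the screen-wide average of all tested compounds plus 3 SD, cut at about 25% in these data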
PAFAH1B2 FP inh – PAFAH1B2 (human) inhibition. P68402. recombinant PAFAH1B2, FP-rhodamine activity probe, fluorescence polarization. inhibition, % at 3.39 µM. 1.2% of 340,000 active;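 active = inhibition above the mean of all tested compounds plus 3 SD, cut at about 24% in these data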
PKA-R2B activ – PKA-R2B complex activation; P22694+P31323; PKA-R2B holoenzyme dissociation, Cy5-IP20 fluorescence polarization; R2B truncated from residue 108, S112A mutant; 0% DMSO only, 100% 113 µM cGMP; activation, % at 11.4 µM; 0.079% of 340,000 active;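 active = activation above a cutoff set at the mean over all compounds plus 3 SD, cut at about 18% in these data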;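 also: higher means more holoenzyme dissociation and a rise in polarization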
Target sequence (P31323 whole entry, looked up, other chains not shown, the tested form may be a part): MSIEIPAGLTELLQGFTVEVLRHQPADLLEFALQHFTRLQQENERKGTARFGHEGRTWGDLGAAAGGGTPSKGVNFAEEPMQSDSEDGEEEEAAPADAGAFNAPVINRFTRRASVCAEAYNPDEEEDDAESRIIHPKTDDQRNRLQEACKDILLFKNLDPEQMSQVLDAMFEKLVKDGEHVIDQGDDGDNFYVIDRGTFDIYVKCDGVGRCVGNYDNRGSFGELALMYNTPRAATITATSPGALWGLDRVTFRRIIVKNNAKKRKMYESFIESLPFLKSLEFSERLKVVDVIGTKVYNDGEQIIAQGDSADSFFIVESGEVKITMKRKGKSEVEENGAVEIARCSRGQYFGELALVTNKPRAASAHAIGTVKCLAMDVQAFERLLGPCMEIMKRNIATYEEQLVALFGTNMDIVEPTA
R1A FP artifact – counter-screen for PKA-R1A activators: fluorescence polarization artifacts. shares compounds with PKA-R1A act. Cy5-IP20 peptide alone, fluorescence polarization artifact counterscreen. activation, % at 11.4 µM. 7% of 280 active. AID 504799;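 active = mean activation over triplicate runs exceeds the adjusted cutoff derived for the parent primary screen, cut at about 19% in these data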;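 also: no PKA protein present so any polarization rise reflects compound interference; higher means stronger polarization artifact and likely false positive in parent screen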
PKA-R1A act conf – confirmation of PKA-R1A complex activators; shares compounds with PKA-R1A act; activation, % at 11.4 µM; 9% of 280 active; Cy5-IP20 fluorescence polarization, PKA-R1A holoenzyme dissociation; AID 504800;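 active = mean activation over replicate wells exceeds the adjusted hit threshold taken from the earlier primary screen, cut at about 20% in these data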
Numbers stand for hits.

How did CC(=O)Nc1ccc(NS(=O)(=O)c2cn(C)c(=O)n(C)c2=O)cc1 do in these assays?
PKA-R1A act: 20; pPAFAH FP inh: inactive; PAFAH2 inh: inactive; PAFAH1B3 FP inh: inactive; PAFAH1B2 FP inh: inactive; PKA-R2B activ: inactive; R1A FP artifact: inactive; PKA-R1A act conf: inactive

What do the screens show for `CC(C)[C@H](NS(=O)(=O)c1ccc2c(c1)OCCO2)C(=O)OCC(=O)Nc1ccccc1`?
PKA-R1A act: 19; pPAFAH FP inh: inactive; PAFAH2 inh: inactive; PAFAH1B3 FP inh: inactive; PAFAH1B2 FP inh: inactive; PKA-R2B activ: inactive; R1A FP artifact: inactive; PKA-R1A act conf: inactive

How did CN(Cc1ccccc1)C(=O)C1CCN(S(=O)(=O)c2ccc(-n3cnnn3)cc2)CC1 do in these assays?
PKA-R1A act: 21; pPAFAH FP inh: inactive; PAFAH2 inh: inactive; PAFAH1B3 FP inh: inactive; PAFAH1B2 FP inh: inactive; PKA-R2B activ: inactive; R1A FP artifact: inactive; PKA-R1A act conf: inactive

What do the screens show for `COC(=O)c1ccc(NC(=O)COc2ccc(N(C)S(=O)(=O)c3ccc(C)cc3)cc2)cc1`?
PKA-R1A act: inactive; pPAFAH FP inh: inactive; PAFAH2 inh: inactive; PAFAH1B3 FP inh: inactive; PAFAH1B2 FP inh: inactive; PKA-R2B activ: inactive

Results for CCC(C(=O)Nc1c2c(nn1C(C)(C)C)CS(=O)(=O)C2)c1ccccc1 (configuration not stated) ?
PKA-R1A act: inactive; pPAFAH FP inh: inactive; PAFAH2 inh: inactive; PAFAH1B3 FP inh: inactive; PAFAH1B2 FP inh: inactive; PKA-R2B activ: inactive

What do the screens show for `Nc1cc(N)nc(SCc2cc(=O)oc3cc4c(cc23)CCC4)n1`?
PKA-R1A act: 20; pPAFAH FP inh: inactive; PAFAH2 inh: inactive; PAFAH1B3 FP inh: inactive; PAFAH1B2 FP inh: inactive; PKA-R2B activ: inactive; R1A FP artifact: inactive; PKA-R1A act conf: inactive

Results for O=C(NCc1ccco1)c1cccc2c1C(=O)c1ccc(N3CCC(N4CCCCC4)CC3)cc1S2(=O)=O ?
PKA-R1A act: 20; PKA-R2B activ: inactive; R1A FP artifact: inactive; PKA-R1A act conf: inactive

How did CN1CCC(N(C)C(=O)/C(C#N)=C\c2ccc(OC(F)F)cc2)CC1 do in these assays?
PKA-R1A act: inactive; PAFAH2 inh: inactive; PAFAH1B3 FP inh: inactive; PAFAH1B2 FP inh: inactive; PKA-R2B activ: inactive

What do the screens show for `Cn1c(O)c(C2=c3ccccc3=NC2=O)[nH]c1=S`?
PKA-R1A act: inactive; pPAFAH FP inh: inactive; PAFAH2 inh: inactive; PAFAH1B3 FP inh: inactive; PAFAH1B2 FP inh: inactive; PKA-R2B activ: inactive

What do the screens show for `CN(C)CCCCOc1cccc(Br)c1`?
PKA-R1A act: 23; pPAFAH FP inh: inactive; PAFAH2 inh: inactive; PAFAH1B3 FP inh: inactive; PAFAH1B2 FP inh: inactive; PKA-R2B activ: inactive; R1A FP artifact: inactive; PKA-R1A act conf: inactive

Results for CC(/C=N/NC(=O)c1nnn(-c2nonc2N)c1CN1CCCCC1)c1ccccc1 (configuration not stated) ?
PKA-R1A act: inactive; pPAFAH FP inh: inactive; PAFAH2 inh: inactive; PAFAH1B3 FP inh: inactive; PAFAH1B2 FP inh: inactive; PKA-R2B activ: inactive

How did CCOc1cc(CNC(=O)CN2C(=O)c3ccccc3S2(=O)=O)ccc1OC do in these assays?
PKA-R1A act: 19; pPAFAH FP inh: inactive; PAFAH2 inh: inactive; PAFAH1B3 FP inh: inactive; PAFAH1B2 FP inh: inactive; PKA-R2B activ: inactive; R1A FP artifact: inactive; PKA-R1A act conf: inactive

How did O=C(Nc1nc2ccccc2s1)c1cc(-c2ccco2)nc2ccccc12 do in these assays?
PKA-R1A act: inactive; pPAFAH FP inh: inactive; PAFAH2 inh: inactive; PAFAH1B3 FP inh: inactive; PAFAH1B2 FP inh: inactive; PKA-R2B activ: inactive

How did Cc1ccccc1CN1C(=O)[C@H]2Cc3c([nH]c4ccccc34)C(C)(C)N2C1=O do in these assays?
PKA-R1A act: inactive; pPAFAH FP inh: inactive; PAFAH2 inh: inactive; PAFAH1B3 FP inh: inactive; PAFAH1B2 FP inh: inactive; PKA-R2B activ: inactive

Results for O=[N+]([O-])c1ccc(CN2CCCCCC2)cc1 ?
PKA-R1A act: inactive; pPAFAH FP inh: inactive; PAFAH2 inh: inactive; PAFAH1B3 FP inh: inactive; PAFAH1B2 FP inh: inactive; PKA-R2B activ: inactive
